KLF5 inh: kruppel-like factor 5 inhibition; DLD-1 KLF5 promoter-luciferase reporter, luminescence; inhibition, % at 5 µM; actives 0.23% (n = 290,000); AID 1700;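 active means inhibition above a per-plate limit of that plate's mean compound inhibition plus 3 SD, cut at about 60% in these data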;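 further: 0% = DMSO wells and 100% = LY294002 at 200 µM; higher means less KLF5 promoter-driven luciferase light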
ANO1 activ: activators or potentiators of mouse TMEM16A chloride channel. Q8BHY3. actives 0.3% (n = 340,000). AID 623877. HEK293 TMEM16A/YFP-H148Q/I152L, iodide quench fluorescence; active compounds read low. B-score at 10 µM;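 active means fluorescence-ratio B-score plate-corrected deviation score at least 3 library SD below zero, with starting fluorescence score within 5 deviations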;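 further: channel opened by trigger with iodide after compound preincubation; score built on the fluorescence ratio of max minus min over baseline; more negative score means more quench and so TMEM16A activation or potentiation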
Target sequence (Q8BHY3 whole entry, looked up): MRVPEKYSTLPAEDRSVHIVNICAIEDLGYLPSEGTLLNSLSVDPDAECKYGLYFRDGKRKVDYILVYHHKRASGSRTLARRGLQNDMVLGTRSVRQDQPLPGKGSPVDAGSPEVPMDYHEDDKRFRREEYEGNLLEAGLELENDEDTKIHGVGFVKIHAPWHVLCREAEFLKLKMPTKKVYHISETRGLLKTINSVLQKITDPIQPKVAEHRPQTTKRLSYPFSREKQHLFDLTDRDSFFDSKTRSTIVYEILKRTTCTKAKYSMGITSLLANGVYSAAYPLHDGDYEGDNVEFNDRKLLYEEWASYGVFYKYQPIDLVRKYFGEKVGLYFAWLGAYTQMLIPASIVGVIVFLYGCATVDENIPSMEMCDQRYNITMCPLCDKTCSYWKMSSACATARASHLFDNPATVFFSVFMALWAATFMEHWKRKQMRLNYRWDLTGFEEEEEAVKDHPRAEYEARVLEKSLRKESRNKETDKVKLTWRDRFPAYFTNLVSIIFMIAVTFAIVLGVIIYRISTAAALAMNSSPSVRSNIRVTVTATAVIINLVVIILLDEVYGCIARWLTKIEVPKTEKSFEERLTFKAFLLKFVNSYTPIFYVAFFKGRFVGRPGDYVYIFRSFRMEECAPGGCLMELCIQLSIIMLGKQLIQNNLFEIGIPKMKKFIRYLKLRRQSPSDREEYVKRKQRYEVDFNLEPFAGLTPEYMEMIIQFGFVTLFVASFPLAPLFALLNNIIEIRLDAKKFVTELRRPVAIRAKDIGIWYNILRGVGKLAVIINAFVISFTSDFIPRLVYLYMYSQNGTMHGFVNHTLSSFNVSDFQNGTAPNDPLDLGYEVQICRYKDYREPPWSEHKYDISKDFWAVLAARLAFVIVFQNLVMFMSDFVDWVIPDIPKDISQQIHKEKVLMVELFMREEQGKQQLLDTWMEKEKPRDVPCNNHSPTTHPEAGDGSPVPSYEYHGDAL
aSyn 5UTR inh: MLPCN primary screen, SNCA 5' untranslated region; alpha-synuclein 5'UTR reporter, inhibitor activity; inhibition, % (tested at 7.5 µM); actives 0.82% (n = 300,000); AID 1813; in the data active means inhibition above about 60%;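 further: H4 neuroglioblastoma cells stably carrying SNCA 5'UTR luciferase fusion; 0% = DMSO wells and 100% = positive control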
697 NFkB inh: inhibitors of the PMA/ionomycin-induced NF-kB reporter in 697 B cells. 697 B-cell NF-kB luciferase reporter, 16 h. actives 0.33% (n = 330,000). AID 435022. inhibition, % at 4 µM; in the data active means inhibition above about 35%
ANO1 block: blocks the mouse calcium-activated chloride channel TMEM16A; normalized B-score (activity score, 25-100; higher = stronger inhibition) at 10 µM; actives 1.2% (n = 310,000); HEK293 TMEM16A/YFP iodide influx fluorescence, ionomycin; Q8BHY3;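 active means ratio plate-corrected score three or more library SD toward inhibition, starting fluorescence score within five deviations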;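 further: score derived from kinetic fluorescence span divided by baseline fluorescence per well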
Jurkat NFkB inh: lowers PMA/ionomycin-induced NF-kB signal in Jurkat cells; PMA/ionomycin-induced NF-kB luciferase reporter, luminescence; inhibition, % at 4 µM; actives 0.53% (n = 330,000); AID 435003; in the data active means inhibition above about 50%
The depositor's hits bear a star; i = inactive; . = not tested or not shown. Hits are enriched below; roughly 2.5% of the tested compounds scored in any of these assays.

SMILES | KLF5 inh | ANO1 activ | aSyn 5UTR inh | 697 NFkB inh | ANO1 block | Jurkat NFkB inh
COc1cc(C(=O)c2ccccc2C(=O)O)c(OC)c2c1CCCC2 | . | i | . | . | . | .
C[N+]1=C(/C=C/Nc2ccccc2Cl)C(C)(C)c2ccccc21 | -14.5 | i | -17.5 | -26.7 | i | 13.2
CCn1c(C)cs/c1=N\S(=O)(=O)c1ccccc1 | . | i | 8.7 | 21.3 | i | 1.1
Cc1[nH]nc(C(F)(F)F)c1N=NN1CCOCC1 | . | i | . | . | . | .
C/C(=N\NC(=O)c1cc(-c2cccnc2)nc2ccccc12)c1ccccc1O | -11.8 | i | 85.7* | -31.1 | i | 22.6
CC(C)C[C@H](NC(=O)c1nc[nH]c1C(=O)N[C@@H](CCCCNC(=O)OC(C)(C)C)C(=O)OC(C)(C)C)C(=O)OC(C)(C)C | . | -5.04* | 51.6 | 9.4 | i | 18.9
COc1cc(C(=O)O/N=C(\N)Cc2ccc([N+](=O)[O-])cc2)cc(OC)c1OC | 1.1 | i | 81.1* | -56.4 | i | 26.0
O=C(CN(C1CCCCC1)S(=O)(=O)c1ccc(F)cc1)NCC1CCCO1 (stereo unspecified) | . | i | . | . | . | .
Cc1cccc(C(=O)Nc2sc(C)c(-c3ccccc3)c2C#N)c1 | -199.1 | i | -259.6 | -167.2 | i | -74.3
CCN(CC)c1ccc(N=Cc2c(C)[nH]c3ccccc23)cc1 | -32.6 | i | 63.4* | -51.0 | i | -5.1
COc1cccc(CNC(=O)CCS(=O)(=O)c2ccc3c(c2)NC(=O)CO3)c1 | -10.4 | i | 98.7* | -11.6 | i | 9.2
COc1ccc(NC(=S)NNc2ccc([N+](=O)[O-])cc2S(=O)(=O)Nc2ccc(C)cc2C)cc1 | -0.1 | i | 12.8 | -42.3 | 100* | 1.5
Cn1c(O)c(N=NC(=O)c2cccc(S(=O)(=O)N3CCCCC3)c2)c2ccccc21 | 7.7 | i | 16.8 | -6.4 | i | 7.6
O=C(N/N=C\c1cc(Cl)ccc1O)c1ccc(S(=O)(=O)N2CCCCC2)cc1 | 9.1 | i | 112.5* | -67.2 | i | 31.8
O=C(CCCOc1ccc(Br)cc1)NNC(=O)c1ccncc1 | . | i | 0.9 | 16.3 | i | -8.5
COc1ccc2nc3cc(Cl)ccc3c(C#N)c2c1 | -10.2 | -7.23* | -6.7 | -7.4 | i | -0.2
CCOC(=O)C1CCN(C(=O)CCc2c(C)nc3cc(-c4ccccc4)nn3c2C)CC1 | -12.4 | i | 66.5* | 29.2 | i | 23.5
O=C(NCc1ccco1)c1ccc(Cn2c(=O)c3ccccc3n(Cc3cccc(Cl)c3)c2=O)cc1 | -9.0 | i | 64.3* | -31.6 | i | -16.1
COc1ccc(C(C)=O)cc1COC(=O)c1cc(C)nc2ccccc12 | 1.1 | i | 12.3 | 2.6 | i | 19.2
Cc1cc(C)c2cc(C#N)c(N3CCCN(C(=S)NCCCN(C)C)CC3)nc2c1 | -15.4 | i | 95.7* | -4.5 | i | -1.6
S=C(NCc1ccco1)N1CCN(c2nc(-c3ccc(Cl)cc3)cs2)CC1 | -31.6 | i | -5.0 | 12.3 | i | -4.9
O=C(Nc1ccccc1Cl)c1cccs1 | -46.1 | i | -70.9 | -17.0 | i | -6.4
Cc1ccc(S(=O)(=O)N2CCC(NC(=O)c3cccc(C)c3)CC2)cc1 | 3.0 | -7.1* | 23.9 | 5.7 | i | 4.4
CSCCC(NC(C)=O)C(=O)Oc1ccc2c3c(c(=O)oc2c1)CCCC3 (stereo unspecified) | -47.9 | i | . | . | . | .
COc1ccc(N2CCN(C(=O)c3ccc(CNS(=O)(=O)c4cccc(OC)c4)cc3)CC2)cc1 | -14.9 | i | -5.8 | -27.6 | i | -4.6
SMILES | KLF5 inh | ANO1 activ | aSyn 5UTR inh | 697 NFkB inh | ANO1 block | Jurkat NFkB inh
CC(=O)c1c(C)[nH]c(C(=O)C(C)Sc2nnc(NC3CC3)s2)c1C (stereo unspecified) | . | i | . | -40.5 | . | 1.1
CCN(CC)Cc1ccc(NC(=O)c2sc3cc(Cl)ccc3c2Cl)cc1 | -16.2 | i | 104.4* | -25.7 | i | 16.0
CCOC(=O)N1CCN(C(=O)COC(=O)CN(C)S(=O)(=O)c2ccc(NC(C)=O)cc2)CC1 | -14.2 | i | 10.6 | 4.1 | i | -0.6
Nc1c2c(nc3ccccc13)CSCC2 | . | i | 52.6 | -19.8 | i | -9.8
c1ccc(-c2cn3nc(-c4ccccc4)sc3n2)cc1 | . | i | 101.4* | -167.3 | i | -25.0
COc1ccc(S(=O)(=O)N2CCC(C(=O)N3CCc4ccccc4C3)CC2)cc1 | -22.2 | -12.1* | -5.7 | 13.9 | i | 5.9
O=C(c1ccco1)N1CCCC(c2nc3c(nnn3Cc3ccc(Cl)cc3Cl)c(=O)[nH]2)C1 (stereo unspecified) | -19.9 | i | 2.4 | -8.6 | i | 12.4
O=C(N/N=C/c1ccccc1O)C1CC(=O)N(c2ccc(Cl)cc2)C1 (stereo unspecified) | 59.1 | i | 83.3* | -6.5 | i | 1.3
CCC(C)n1ncn(-c2ccc(N3CCN(c4ccc(OCC5COC(Cn6cncn6)(c6ccc(Cl)cc6Cl)O5)cc4)CC3)cc2)c1=O (stereo unspecified) | -32.8 | i | 100.0* | -16.2 | i | -0.7
CCC(=O)N1CCN(c2ccc(NC(=O)c3ccc([N+](=O)[O-])o3)cc2Cl)CC1 | 14.3 | i | 77.4* | . | . | .
CC(=O)Nc1ccc(S(=O)(=O)Oc2ccccc2N2C(=O)C3C4CCC(C4)C3C2=O)cc1 (stereo unspecified) | -17.6 | i | 23.2 | 1.0 | i | -3.3
COc1cc(C(=O)OCC(=O)NCc2ccco2)cc(OC)c1OC | -14.5 | i | 7.6 | -27.0 | i | 8.7
CCN1CCN(Cc2ccc(NC(=O)c3cc(NC(=O)c4ccc5n[nH]nc5c4)cc(OC)c3)cc2C(F)(F)F)CC1 | . | i | 21.8 | -4.4 | i | 0.1
CC(C)Oc1ccc(C(=O)Nc2nnc(SCC(=O)N3CCOCC3)s2)cc1 | -35.3 | i | 97.7* | -96.1 | i | 19.1
CCOC(=O)c1cnc2ccc(OCC)cc2c1NCc1ccccc1OC | -7.4 | i | 32.6 | -28.0 | 100* | 32.0
CCc1nnc(NC(=O)c2nc(S(=O)(=O)Cc3cccc(C)c3)ncc2Cl)s1 | 14.7 | i | -114.5 | -122.5 | i | 7.0
COc1c(O)cc2c(c1O)C(=O)CC(c1ccccc1)O2 (stereo unspecified) | -71.6 | . | -102.3 | -21.2 | . | -29.4
O=c1c2ccccc2oc2cc(C#CC3(O)CCCCC3)ccc12 | . | i | 77.3* | -159.8 | i | -85.1
CCCC(=O)Nc1nc2ccc(OC)cc2s1 | -69.4 | i | -132.8 | -112.7 | i | -74.9
CCCOc1cccc(C(=O)NCCNC(=O)c2ccco2)c1 | 18.3 | i | 11.8 | 3.7 | i | 6.6
COC1=CC(=O)C(O)=C(CCCCCCC/C=C/CCCCCCCC2=C(O)C(=O)C=C(OC)C2=O)C1=O | . | i | -17.9 | -0.6 | 100* | 10.3
COc1cccc2c1oc1c(SCc3nc4ccccc4[nH]3)nc(C)nc12 | . | i | . | 1.7 | . | 10.7

High-throughput results (PubChem)
